# Paper PMC7862700, “An all-to-all approach to the identification of sequence-specific readers for epigenetic DNA modifications on cytosine”
# What was measured:
# Experiment in all cases: DAPPL (digital affinity profiling via proximity ligation, sequencing); 10 mM Tris-HCl pH 7.5, 50 mM NaCl, 1 mM DTT, 4% glycerol, room temperature, 30 min; GST-TFs on glutathione beads, 16-mer random dsDNA library, 0.1% formaldehyde crosslink after washing; high values mean tight binding
# [1] = biological target: T1, FLI1 (Homo sapiens, UniProt Q01543 1-452); conditions: protein: recombinant; tags: N-terminal GST; dsDNA, one strand shown
# T1 sequence: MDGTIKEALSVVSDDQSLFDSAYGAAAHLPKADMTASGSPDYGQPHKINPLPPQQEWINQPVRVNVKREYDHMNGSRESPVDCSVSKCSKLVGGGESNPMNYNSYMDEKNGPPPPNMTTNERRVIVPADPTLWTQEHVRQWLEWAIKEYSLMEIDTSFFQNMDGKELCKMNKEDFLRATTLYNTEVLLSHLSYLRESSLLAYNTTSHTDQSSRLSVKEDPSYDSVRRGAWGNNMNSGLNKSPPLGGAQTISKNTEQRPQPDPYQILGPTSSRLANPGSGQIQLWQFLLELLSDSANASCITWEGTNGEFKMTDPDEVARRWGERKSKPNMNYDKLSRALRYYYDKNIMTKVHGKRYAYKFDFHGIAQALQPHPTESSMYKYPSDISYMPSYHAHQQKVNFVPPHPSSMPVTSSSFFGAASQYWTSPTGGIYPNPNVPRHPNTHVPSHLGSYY
# How it was run: (§1)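 Beads coated with glutathione captured GST-fused human transcription factors that had been expressed in yeast, and the factors were then given DNA barcodes and pooled with a tag-only sample. The pools were incubated with 200 nmole of a random double-stranded 16-mer DNA library in Tris/NaCl/DTT/glycerol buffer for 30 min at room temperature, washed, crosslinked with 0.1% formaldehyde and proximity-ligated with BsaI/T4 ligase at 37 °C for 1 h. PCR amplification and Illumina NextSeq500 sequencing came last. Binding signal is each hexamer's read frequency for a factor divided by its frequency for the tag-only sample.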
# [2] = biological target: T2, ELK1 (Homo sapiens, UniProt P19419 1-428); conditions: protein: recombinant; tags: N-terminal GST; dsDNA, one strand shown
# T2 sequence: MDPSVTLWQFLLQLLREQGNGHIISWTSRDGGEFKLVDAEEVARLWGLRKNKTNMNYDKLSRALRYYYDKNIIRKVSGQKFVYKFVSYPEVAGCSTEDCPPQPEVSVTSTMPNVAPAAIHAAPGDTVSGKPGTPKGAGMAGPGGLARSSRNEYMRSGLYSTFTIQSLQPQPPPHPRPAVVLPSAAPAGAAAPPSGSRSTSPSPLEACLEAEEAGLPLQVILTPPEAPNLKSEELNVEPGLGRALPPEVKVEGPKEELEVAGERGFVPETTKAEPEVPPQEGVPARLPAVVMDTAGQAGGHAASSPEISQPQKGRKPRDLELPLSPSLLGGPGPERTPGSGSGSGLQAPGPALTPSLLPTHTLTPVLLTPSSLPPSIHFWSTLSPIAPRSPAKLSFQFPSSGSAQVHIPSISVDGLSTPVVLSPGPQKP
# How it was run: as §1
# [3] = biological target: T3, GABPA (Homo sapiens, UniProt Q06546 1-454); conditions: protein: recombinant; tags: N-terminal GST; dsDNA, one strand shown
# T3 sequence: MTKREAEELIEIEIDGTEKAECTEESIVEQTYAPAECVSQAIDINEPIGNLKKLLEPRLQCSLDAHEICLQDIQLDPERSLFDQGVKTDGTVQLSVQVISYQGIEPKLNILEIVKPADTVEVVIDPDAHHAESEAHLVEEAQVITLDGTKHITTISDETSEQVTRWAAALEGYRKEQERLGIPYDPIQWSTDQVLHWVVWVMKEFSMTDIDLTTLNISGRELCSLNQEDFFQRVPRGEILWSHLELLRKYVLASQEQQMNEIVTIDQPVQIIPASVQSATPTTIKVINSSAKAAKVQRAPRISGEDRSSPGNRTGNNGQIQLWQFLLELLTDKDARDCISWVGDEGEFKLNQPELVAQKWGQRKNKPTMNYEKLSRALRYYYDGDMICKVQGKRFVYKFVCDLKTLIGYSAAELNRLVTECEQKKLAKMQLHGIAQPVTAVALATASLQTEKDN
# How it was run: as §1
# [4] = biological target: T4, ERG (Homo sapiens, UniProt P11308 1-479); conditions: protein: recombinant; tags: N-terminal GST; dsDNA, one strand shown
# T4 sequence: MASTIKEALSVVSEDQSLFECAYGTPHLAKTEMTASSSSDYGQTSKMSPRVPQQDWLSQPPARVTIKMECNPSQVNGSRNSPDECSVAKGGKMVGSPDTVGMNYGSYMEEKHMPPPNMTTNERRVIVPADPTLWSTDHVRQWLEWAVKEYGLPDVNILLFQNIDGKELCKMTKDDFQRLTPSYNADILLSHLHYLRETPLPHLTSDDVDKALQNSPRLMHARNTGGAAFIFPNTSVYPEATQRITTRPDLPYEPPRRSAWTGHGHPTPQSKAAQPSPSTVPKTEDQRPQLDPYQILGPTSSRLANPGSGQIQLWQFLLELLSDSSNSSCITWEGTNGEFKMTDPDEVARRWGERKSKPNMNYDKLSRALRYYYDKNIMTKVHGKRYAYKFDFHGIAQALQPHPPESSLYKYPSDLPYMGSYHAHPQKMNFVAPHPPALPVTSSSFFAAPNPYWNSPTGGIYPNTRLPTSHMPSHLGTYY
# How it was run: as §1
# [5] = biological target: ELF1 (Homo sapiens, UniProt P32519 1-619); conditions: protein: recombinant; tags: N-terminal GST; dsDNA, one strand shown
# Chain of ELF1 (P32519 whole entry): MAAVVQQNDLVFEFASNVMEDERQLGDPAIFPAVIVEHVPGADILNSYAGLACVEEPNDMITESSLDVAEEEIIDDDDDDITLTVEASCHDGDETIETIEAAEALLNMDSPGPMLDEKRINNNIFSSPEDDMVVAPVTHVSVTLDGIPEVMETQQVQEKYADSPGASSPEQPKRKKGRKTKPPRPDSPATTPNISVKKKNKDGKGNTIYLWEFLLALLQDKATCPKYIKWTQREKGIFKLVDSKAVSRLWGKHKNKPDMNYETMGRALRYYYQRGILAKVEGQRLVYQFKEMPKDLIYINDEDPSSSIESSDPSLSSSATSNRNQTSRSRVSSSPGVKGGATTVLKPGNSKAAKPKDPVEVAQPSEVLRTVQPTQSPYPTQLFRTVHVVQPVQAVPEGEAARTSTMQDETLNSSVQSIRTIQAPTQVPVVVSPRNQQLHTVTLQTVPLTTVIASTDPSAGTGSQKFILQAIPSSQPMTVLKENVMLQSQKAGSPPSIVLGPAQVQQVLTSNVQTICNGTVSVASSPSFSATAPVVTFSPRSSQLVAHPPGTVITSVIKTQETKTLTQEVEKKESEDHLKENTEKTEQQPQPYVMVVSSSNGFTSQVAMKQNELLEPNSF
# How it was run: as §1
# [6] = biological target: T5, EHF (Homo sapiens, UniProt Q9NZC4 1-300); conditions: protein: recombinant; tags: N-terminal GST; dsDNA, one strand shown
# T5 sequence: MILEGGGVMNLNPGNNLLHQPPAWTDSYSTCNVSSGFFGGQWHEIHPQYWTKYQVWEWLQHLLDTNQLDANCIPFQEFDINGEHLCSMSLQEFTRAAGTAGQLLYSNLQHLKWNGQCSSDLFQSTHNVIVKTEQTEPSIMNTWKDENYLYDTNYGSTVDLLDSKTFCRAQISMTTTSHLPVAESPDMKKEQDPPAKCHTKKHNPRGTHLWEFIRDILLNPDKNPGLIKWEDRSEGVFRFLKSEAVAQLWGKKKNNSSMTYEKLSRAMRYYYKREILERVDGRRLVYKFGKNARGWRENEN
# How it was run: as §1
# [7] = biological target: SPI1 (Homo sapiens, UniProt P17947 1-270); conditions: protein: recombinant; tags: N-terminal GST; dsDNA, one strand shown
# How it was run: as §1
# [8] = biological target: SPIB (Homo sapiens, UniProt Q01892 1-262); conditions: protein: recombinant; tags: N-terminal GST; dsDNA, one strand shown
# Chain of SPIB (Q01892 whole entry): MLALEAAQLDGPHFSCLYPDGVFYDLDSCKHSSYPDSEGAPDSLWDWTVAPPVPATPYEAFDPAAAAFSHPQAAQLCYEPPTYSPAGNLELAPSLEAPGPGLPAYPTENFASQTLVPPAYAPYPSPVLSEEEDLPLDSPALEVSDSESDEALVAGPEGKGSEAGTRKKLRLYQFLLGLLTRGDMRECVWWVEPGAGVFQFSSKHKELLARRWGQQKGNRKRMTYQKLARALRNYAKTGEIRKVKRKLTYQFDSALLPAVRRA
# How it was run: as §1
# [9] = biological target: T6, ELK3 (Homo sapiens, UniProt P41970 1-407); conditions: protein: recombinant; tags: N-terminal GST; dsDNA, one strand shown
# T6 sequence: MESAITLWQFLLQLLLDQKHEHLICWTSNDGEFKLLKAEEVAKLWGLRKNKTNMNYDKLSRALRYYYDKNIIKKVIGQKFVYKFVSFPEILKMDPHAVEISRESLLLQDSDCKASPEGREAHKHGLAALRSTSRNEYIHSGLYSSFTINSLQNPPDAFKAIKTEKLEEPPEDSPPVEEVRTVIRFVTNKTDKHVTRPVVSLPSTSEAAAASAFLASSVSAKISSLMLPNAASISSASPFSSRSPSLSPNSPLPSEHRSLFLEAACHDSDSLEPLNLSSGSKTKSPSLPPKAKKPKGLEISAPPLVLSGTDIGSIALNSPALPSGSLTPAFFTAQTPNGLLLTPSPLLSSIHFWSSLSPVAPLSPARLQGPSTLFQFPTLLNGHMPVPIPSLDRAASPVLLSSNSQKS
# How it was run: as §1
# [10] = biological target: T7, FEV (Homo sapiens, UniProt Q99581 1-238); conditions: protein: recombinant; tags: N-terminal GST; dsDNA, one strand shown
# T7 sequence: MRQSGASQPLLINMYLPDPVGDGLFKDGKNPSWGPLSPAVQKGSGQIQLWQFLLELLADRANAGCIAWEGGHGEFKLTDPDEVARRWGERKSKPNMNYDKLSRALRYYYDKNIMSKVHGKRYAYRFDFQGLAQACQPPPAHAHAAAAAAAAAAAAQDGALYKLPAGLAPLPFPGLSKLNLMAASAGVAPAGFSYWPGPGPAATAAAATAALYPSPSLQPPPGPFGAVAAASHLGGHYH
# How it was run: as §1
# [11] = biological target: ETV5 (Homo sapiens, UniProt P41161 1-510); conditions: protein: recombinant; tags: N-terminal GST; dsDNA, one strand shown
# Chain of ETV5 (P41161 whole entry): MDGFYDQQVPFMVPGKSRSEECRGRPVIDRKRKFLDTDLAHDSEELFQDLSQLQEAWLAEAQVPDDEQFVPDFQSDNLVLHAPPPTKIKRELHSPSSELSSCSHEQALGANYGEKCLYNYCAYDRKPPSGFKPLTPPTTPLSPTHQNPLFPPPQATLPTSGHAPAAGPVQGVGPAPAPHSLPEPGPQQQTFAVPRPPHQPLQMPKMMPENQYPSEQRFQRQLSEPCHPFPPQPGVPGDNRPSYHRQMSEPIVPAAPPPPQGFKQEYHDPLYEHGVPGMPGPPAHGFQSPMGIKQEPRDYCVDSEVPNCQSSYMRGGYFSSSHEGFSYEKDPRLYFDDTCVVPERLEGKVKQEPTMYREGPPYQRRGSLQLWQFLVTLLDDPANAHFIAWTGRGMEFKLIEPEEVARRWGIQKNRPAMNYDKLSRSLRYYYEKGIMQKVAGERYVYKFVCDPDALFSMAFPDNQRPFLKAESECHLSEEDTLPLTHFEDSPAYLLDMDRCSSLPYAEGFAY
# How it was run: as §1
# [12] = biological target: HSF1 (Homo sapiens, UniProt Q00613 1-529); conditions: protein: recombinant; tags: N-terminal GST; chain copies: 3; dsDNA, one strand shown
# Chain of HSF1 (Q00613 whole entry): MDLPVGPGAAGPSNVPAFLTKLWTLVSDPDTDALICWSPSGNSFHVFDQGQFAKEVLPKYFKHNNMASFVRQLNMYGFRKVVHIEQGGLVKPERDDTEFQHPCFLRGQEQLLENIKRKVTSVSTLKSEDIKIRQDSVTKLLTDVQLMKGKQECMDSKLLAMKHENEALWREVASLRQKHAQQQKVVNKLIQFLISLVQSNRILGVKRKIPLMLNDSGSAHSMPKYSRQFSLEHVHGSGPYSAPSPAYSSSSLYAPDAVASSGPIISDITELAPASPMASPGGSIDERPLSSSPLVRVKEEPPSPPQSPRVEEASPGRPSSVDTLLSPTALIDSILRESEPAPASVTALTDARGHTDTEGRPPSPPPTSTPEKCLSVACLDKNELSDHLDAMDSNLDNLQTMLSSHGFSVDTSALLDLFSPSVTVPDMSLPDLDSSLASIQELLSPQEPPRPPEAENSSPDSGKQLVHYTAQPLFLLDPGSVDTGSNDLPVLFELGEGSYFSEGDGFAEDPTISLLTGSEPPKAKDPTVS
# How it was run: as §1
# [13] = biological target: T8, SPIC (Homo sapiens, UniProt Q8N5J4 1-248); conditions: protein: recombinant; tags: N-terminal GST; dsDNA, one strand shown
# T8 sequence: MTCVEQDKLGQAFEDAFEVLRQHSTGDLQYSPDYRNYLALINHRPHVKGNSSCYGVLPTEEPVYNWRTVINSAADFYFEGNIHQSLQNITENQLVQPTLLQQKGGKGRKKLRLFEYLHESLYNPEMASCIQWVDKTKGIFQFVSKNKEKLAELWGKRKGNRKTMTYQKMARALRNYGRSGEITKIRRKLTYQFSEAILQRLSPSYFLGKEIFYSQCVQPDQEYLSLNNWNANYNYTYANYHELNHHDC
# How it was run: as §1
# [14] = biological target: ELF4 (Homo sapiens, UniProt Q99607 1-663); conditions: protein: recombinant; tags: N-terminal GST; dsDNA, one strand shown
# Chain of ELF4 (Q99607 whole entry): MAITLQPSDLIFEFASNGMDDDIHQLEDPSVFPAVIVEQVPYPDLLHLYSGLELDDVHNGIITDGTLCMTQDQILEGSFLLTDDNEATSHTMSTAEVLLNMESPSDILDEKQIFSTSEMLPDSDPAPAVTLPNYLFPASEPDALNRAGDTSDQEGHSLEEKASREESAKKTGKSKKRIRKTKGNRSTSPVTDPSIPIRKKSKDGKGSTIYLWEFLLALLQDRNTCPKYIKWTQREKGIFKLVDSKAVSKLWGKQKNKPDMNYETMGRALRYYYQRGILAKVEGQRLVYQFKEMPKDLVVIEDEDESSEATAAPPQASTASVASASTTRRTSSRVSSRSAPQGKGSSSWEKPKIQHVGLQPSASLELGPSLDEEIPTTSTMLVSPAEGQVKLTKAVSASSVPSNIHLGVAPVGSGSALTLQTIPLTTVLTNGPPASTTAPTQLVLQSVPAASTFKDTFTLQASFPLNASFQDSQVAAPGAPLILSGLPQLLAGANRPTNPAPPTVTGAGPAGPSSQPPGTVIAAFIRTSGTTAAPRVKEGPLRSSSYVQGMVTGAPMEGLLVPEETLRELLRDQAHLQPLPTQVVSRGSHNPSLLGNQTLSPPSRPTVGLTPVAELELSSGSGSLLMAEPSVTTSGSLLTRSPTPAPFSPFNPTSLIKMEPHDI
# How it was run: as §1
# [15] = biological target: T9, ELK4 (Homo sapiens, UniProt P28324-2 1-405); conditions: protein: recombinant; tags: N-terminal GST; dsDNA, one strand shown
# T9 sequence: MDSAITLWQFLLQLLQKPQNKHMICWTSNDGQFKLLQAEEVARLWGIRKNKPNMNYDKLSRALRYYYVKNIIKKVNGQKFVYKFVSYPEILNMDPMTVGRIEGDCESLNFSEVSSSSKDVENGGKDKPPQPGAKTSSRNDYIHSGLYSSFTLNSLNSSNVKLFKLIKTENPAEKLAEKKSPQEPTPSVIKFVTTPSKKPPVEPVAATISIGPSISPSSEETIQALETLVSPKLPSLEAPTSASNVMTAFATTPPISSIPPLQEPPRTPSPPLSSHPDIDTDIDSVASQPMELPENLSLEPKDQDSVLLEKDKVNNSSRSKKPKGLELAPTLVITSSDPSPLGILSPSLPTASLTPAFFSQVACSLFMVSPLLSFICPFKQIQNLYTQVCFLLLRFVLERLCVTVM
# How it was run: as §1
# [16] = biological target: T10, ETV2 (Homo sapiens, UniProt O00321 1-342); conditions: protein: recombinant; tags: N-terminal GST; dsDNA, one strand shown
# T10 sequence: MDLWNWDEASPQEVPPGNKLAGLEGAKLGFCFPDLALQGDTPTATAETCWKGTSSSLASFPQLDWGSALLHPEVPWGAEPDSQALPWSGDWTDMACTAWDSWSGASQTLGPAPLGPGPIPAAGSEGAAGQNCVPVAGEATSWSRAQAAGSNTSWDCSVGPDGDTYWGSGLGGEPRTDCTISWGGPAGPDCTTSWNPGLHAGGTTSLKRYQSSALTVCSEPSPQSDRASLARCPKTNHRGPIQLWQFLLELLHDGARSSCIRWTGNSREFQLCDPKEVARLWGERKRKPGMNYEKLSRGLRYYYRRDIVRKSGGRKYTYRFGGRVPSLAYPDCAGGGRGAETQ
# How it was run: as §1
# [17] = biological target: T11, ELF3 (Homo sapiens, UniProt P78545 1-371); conditions: protein: recombinant; tags: N-terminal GST; dsDNA, one strand shown
# T11 sequence: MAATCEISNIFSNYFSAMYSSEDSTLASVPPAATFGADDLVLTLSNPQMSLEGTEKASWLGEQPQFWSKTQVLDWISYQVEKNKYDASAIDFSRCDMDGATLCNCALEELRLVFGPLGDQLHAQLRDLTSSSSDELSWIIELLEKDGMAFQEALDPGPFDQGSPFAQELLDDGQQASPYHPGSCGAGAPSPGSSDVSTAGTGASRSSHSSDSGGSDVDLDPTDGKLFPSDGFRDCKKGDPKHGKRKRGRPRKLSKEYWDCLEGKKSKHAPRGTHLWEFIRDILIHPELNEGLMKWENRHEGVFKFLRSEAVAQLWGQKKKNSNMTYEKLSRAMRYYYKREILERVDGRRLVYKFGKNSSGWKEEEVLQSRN
# How it was run: as §1
# [18] = biological target: CRX (Homo sapiens, UniProt O43186 1-299); conditions: protein: recombinant; tags: N-terminal GST; dsDNA, one strand shown
# Chain of CRX (O43186 whole entry): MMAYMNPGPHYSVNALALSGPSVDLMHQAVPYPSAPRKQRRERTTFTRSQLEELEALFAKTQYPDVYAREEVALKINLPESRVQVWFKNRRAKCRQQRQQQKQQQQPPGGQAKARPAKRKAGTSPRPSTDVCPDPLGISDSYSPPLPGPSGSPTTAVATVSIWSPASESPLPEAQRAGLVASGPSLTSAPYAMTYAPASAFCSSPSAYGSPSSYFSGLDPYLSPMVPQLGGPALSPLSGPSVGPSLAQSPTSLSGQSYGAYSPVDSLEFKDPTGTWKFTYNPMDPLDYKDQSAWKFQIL
# How it was run: as §1
# [19] = biological target: ETV1 (Homo sapiens, UniProt P50549 1-477); conditions: protein: recombinant; tags: N-terminal GST; dsDNA, one strand shown
# Chain of ETV1 (P50549 whole entry): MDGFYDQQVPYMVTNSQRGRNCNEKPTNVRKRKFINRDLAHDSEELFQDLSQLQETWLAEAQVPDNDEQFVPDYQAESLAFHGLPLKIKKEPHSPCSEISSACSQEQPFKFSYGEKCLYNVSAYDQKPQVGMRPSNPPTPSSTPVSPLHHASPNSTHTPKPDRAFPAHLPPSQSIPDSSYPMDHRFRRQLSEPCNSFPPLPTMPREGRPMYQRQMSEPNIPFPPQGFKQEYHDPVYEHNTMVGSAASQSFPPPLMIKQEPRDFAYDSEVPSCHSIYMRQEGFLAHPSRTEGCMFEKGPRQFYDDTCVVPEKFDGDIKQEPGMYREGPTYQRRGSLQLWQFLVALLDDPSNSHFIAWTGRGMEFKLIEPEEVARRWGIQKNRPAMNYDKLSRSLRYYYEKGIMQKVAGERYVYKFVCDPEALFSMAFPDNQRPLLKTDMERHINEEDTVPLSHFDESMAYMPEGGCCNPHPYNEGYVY
# How it was run: as §1
sequence,measurement,setting,value
ACAATA,binding signal,[1],"1.13 fold enrichment (6-mer frequency, TF over GST control)"
same,binding signal,[2],"1.12 fold enrichment (6-mer frequency, TF over GST control)"
same,binding signal,[3],"1.29 fold enrichment (6-mer frequency, TF over GST control)"
same,binding signal,[4],"1.13 fold enrichment (6-mer frequency, TF over GST control)"
same,binding signal,[5],"1.1 fold enrichment (6-mer frequency, TF over GST control)"
same,binding signal,[6],"1.16 fold enrichment (6-mer frequency, TF over GST control)"
same,binding signal,[7],"1.16 fold enrichment (6-mer frequency, TF over GST control)"
same,binding signal,[8],"1.2 fold enrichment (6-mer frequency, TF over GST control)"
same,binding signal,[9],"1.23 fold enrichment (6-mer frequency, TF over GST control)"
same,binding signal,[10],"1.13 fold enrichment (6-mer frequency, TF over GST control)"
same,binding signal,[11],"1.15 fold enrichment (6-mer frequency, TF over GST control)"
same,binding signal,[12],"1.16 fold enrichment (6-mer frequency, TF over GST control)"
same,binding signal,[13],"1.12 fold enrichment (6-mer frequency, TF over GST control)"
same,binding signal,[14],"1.16 fold enrichment (6-mer frequency, TF over GST control)"
same,binding signal,[15],"1.22 fold enrichment (6-mer frequency, TF over GST control)"
same,binding signal,[16],"1.2 fold enrichment (6-mer frequency, TF over GST control)"
same,binding signal,[17],"1.33 fold enrichment (6-mer frequency, TF over GST control)"
same,binding signal,[18],"1.19 fold enrichment (6-mer frequency, TF over GST control)"
same,binding signal,[19],"1.13 fold enrichment (6-mer frequency, TF over GST control)"
